Reference: PubChem BioAssay (EPA / NIEHS)
Results filed as inconclusive are left out. Active and inactive are the calls of the source. Rule for the calls, unless noted: active = hit-call score of the fitted dose curve at least 0.9, where 1 is the maximum; inactive = score below 0.9.

Experiments:
[1] = molecular target: CCAAT/enhancer-binding protein beta (Homo sapiens) (UniProt P17676); experiment: ATG_C_EBP_CIS: Attagene CIS-FACTORIAL HepG2 Assay for human CCAAT/Enhancer Binding Protein (C/EBP) beta (AID 2282927); conditions: HepG2 Attagene cis-factorial transcription factor reporter; actives raise or lower the signal
Chain of CCAAT/enhancer-binding protein beta (Homo sapiens) (P17676 whole entry, looked up): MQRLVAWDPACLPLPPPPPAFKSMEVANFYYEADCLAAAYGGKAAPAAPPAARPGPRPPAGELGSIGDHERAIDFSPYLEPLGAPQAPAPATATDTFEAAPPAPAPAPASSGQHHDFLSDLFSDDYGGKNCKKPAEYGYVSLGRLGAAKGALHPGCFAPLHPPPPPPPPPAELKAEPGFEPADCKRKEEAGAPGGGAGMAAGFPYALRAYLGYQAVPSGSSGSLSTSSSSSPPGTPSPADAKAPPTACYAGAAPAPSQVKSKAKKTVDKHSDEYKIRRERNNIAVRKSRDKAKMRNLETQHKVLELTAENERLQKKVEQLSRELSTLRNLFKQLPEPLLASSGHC
Summary of the method: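 Following a 24 h incubation with test chemical, transfected HepG2 cells yielded RNA whose reporter transcripts were quantified by RT-PCR and fluorescent capillary electrophoresis, with DMSO serving as baseline for bidirectional fitting.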

[2] = ATG_CMV_CIS: Attagene CIS-FACTORIAL HepG2 Assay for human CMV (Internal Marker) (AID 2282928); conditions: HepG2 CMV promoter reporter, transcription factor profiling; actives raise or lower the signal;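 note: endpoint acts as a background internal control marker rather than a target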
Summary of the method: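 Bidirectional fits against DMSO are applied to reporter mRNA, read by RT-PCR with capillary electrophoresis, from HepG2 cells exposed 24 h. The endpoint serves as an internal CMV background marker within the cis-factorial reporter panel.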

[3] = ATG_DR4_LXR_CIS: Attagene CIS-FACTORIAL HepG2 Assay for human Liver X Receptor (LXR), DR4 submotif (AID 2282929); conditions: HepG2 Attagene DR4 cis-reporter, mRNA transcription; actives raise or lower the signal
Summary of the method: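 Transiently transfected HepG2 liver cells; cis-regulated reporters; 24 h dosing. RT-PCR plus CE read-out of reporter mRNA. DMSO baseline, bidirectional curve fitting.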

[4] = ATG_AP_1_CIS: Attagene CIS-FACTORIAL HepG2 Assay for human Activator Protein 1 (AP-1) (AID 2282931); conditions: HepG2 Attagene cis-factorial AP-1 reporter mRNA; actives raise or lower the signal
Summary of the method: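 We transfected HepG2 cells transiently with a set of cis-regulated reporter transcription units, dosed them for 24 h, and quantified reporter mRNA via RT-PCR and capillary electrophoresis, scoring gain or loss of signal relative to DMSO.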

[5] = ATG_BRE_CIS: Attagene CIS-FACTORIAL HepG2 Assay for human Bone Morphogenetic Protein (BMP) Response Element (BRE) (AID 2282933); conditions: HepG2 BMP response element reporter, Attagene transcription factor profiling; actives raise or lower the signal
Summary of the method: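 A HepG2 multiplex reporter system measured inducible reporter mRNA 24 h post-dosing. Detection: RT-PCR, 6-FAM primer extension, HpaI digestion, capillary electrophoresis. Activity fitted bidirectionally relative to DMSO.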

[6] = ATG_E_Box_CIS: Attagene CIS-FACTORIAL HepG2 Assay for human Enhancer Box (E-box) (AID 2282936); conditions: HepG2 E-box cis-reporter transcription, actives raise or lower the signal
Summary of the method: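 Endogenous transcription factor activity was sensed in human HepG2 liver cells through transfected cis-promoter reporter units. After 24 h of dosing, total RNA was reverse-transcribed and reporter cDNA resolved by capillary electrophoresis.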

[7] = ATG_EGR_CIS: Attagene CIS-FACTORIAL HepG2 Assay for human Early Growth Response 1 (EGR1) (AID 2282938); conditions: HepG2 Attagene CIS-FACTORIAL EGR reporter mRNA; actives raise or lower the signal
Summary of the method: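 Multiplexed cis-reporter system in human hepatoma HepG2 cells, transiently transfected. Cells are dosed for 24 h; reporter transcripts are amplified, fluorescently tagged and sized by capillary electrophoresis, with DMSO as negative control.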

[8] = ATG_M_19_CIS: Attagene CIS-FACTORIAL HepG2 Assay for M19 Transcription Factor (Internal Marker) (AID 2282939); conditions: HepG2 Attagene CIS-FACTORIAL M19 internal marker reporter; actives raise or lower the signal
Summary of the method: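 Chemical-treated HepG2 (24 h) with MRTU constructs; reporter transcripts detected by fluorescent RT-PCR fragment analysis on capillary electrophoresis. Internal background marker, DMSO as baseline.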

[9] = ATG_Ets_CIS: Attagene CIS-FACTORIAL HepG2 Assay for human Erythroblast Transformation Specific (ETS) (AID 2282941); conditions: HepG2 ETS cis-reporter transcription, actives raise or lower the signal
Summary of the method: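 Endogenous transcription factor activity read as reporter mRNA via RT-PCR and capillary electrophoresis, with gain or loss fitted bidirectionally against DMSO. Human HepG2 liver cells, transiently transfected CIS reporter constructs, 24 h exposure.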

[10] = ATG_FoxO_CIS: Attagene CIS-FACTORIAL HepG2 Assay for human Forkhead box O (FoxO) (AID 2282943); conditions: HepG2 Attagene cis-reporter, FoxO element, mRNA; actives raise or lower the signal
Summary of the method: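 Values reflect reporter mRNA induction or loss in HepG2 cells 24 h post-dosing, fitted bidirectionally with DMSO as negative control and baseline. Detection used RT-PCR and fluorescence capillary electrophoresis.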

[11] = ATG_GATA_CIS: Attagene CIS-FACTORIAL HepG2 Assay for human GATA Binding Protein (AID 2282944); conditions: HepG2 GATA cis-element reporter, Attagene multiplex mRNA; actives raise or lower the signal
Summary of the method: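 Transfected cis-reporter HepG2 cells were treated with chemicals for 24 hours. Total RNA was then converted to cDNA, amplified with reporter-specific primers and analysed by fluorescent capillary electrophoresis, using DMSO-treated wells as baseline.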

[12] = ATG_ISRE_CIS: Attagene CIS-FACTORIAL HepG2 Assay for human Interferon Regulatory Factor 1 (IRF1) binding to an Interferon-Stimulated Response Element (ISRE) (AID 2282948); conditions: HepG2 ISRE cis-reporter (Attagene), mRNA transcription readout; actives raise or lower the signal
Summary of the method: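 Endogenous transcription factor activity read as reporter transcript abundance via RT-PCR and capillary electrophoresis. HepG2 cells transiently transfected, 24 h chemical exposure. Gain or loss fitted against DMSO baseline.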

[13] = ATG_M_06_CIS: Attagene CIS-FACTORIAL HepG2 Assay for M06 Transcription Factor (Internal Marker) (AID 2282950); conditions: HepG2 Attagene CIS-FACTORIAL M06 internal marker reporter; actives raise or lower the signal
Summary of the method: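 Cells (HepG2, transiently carrying cis-driven reporter units) receive chemical for 24 h before RNA isolation. Reporter cDNA is PCR-amplified, FAM-labelled by primer extension, HpaI-digested and sized on a capillary analyser.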

[14] = molecular target: Hepatocyte nuclear factor 6 (Homo sapiens) (UniProt Q9UBC0); experiment: ATG_HNF6_CIS: Attagene CIS-FACTORIAL HepG2 Assay for human Hepatocyte Nuclear Factor 6 (HNF6) (AID 2282952); conditions: HepG2 Attagene cis-factorial HNF6 reporter transcription; actives raise or lower the signal
Chain of Hepatocyte nuclear factor 6 (Homo sapiens) (Q9UBC0 whole entry, looked up): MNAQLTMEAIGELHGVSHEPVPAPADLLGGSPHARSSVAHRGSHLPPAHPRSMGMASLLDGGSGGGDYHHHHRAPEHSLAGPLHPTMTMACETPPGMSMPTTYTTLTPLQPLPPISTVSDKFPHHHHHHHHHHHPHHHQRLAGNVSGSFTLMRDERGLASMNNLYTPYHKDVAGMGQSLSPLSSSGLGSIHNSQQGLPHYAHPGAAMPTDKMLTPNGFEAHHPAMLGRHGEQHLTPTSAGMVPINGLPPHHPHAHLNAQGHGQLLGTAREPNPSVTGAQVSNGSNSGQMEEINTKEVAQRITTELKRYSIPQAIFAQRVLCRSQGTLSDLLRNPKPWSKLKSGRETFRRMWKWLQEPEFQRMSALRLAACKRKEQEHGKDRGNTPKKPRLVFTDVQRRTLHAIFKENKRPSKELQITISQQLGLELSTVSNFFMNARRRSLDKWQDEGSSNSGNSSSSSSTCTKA
Summary of the method: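 Endogenous transcription factor activity in human HepG2 liver cells was captured through cis-regulated reporter constructs. After 24 h treatment, reporter mRNA was measured by RT-PCR with capillary electrophoresis, and activity was fitted in both directions relative to DMSO.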

[15] = ATG_MRE_CIS: Attagene CIS-FACTORIAL HepG2 Assay for human Metal Responsive Element (MRE) (AID 2282954); conditions: HepG2 MRE cis-reporter transcription, Attagene multiplex; actives raise or lower the signal
Summary of the method: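 Cells were transfected with cis-promoter reporter transcription units, then dosed for 24 h. RNA was reverse-transcribed, amplified, fluorescently labelled and resolved by capillary electrophoresis, and activity was fitted in both directions relative to DMSO.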

[16] = molecular target: Paired box protein Pax-6 (Homo sapiens) (UniProt P26367); experiment: ATG_Pax6_CIS: Attagene CIS-FACTORIAL HepG2 Assay for human Paired Box 6 (PAX6) (AID 2282956); conditions: HepG2 CIS-FACTORIAL PAX6 reporter transcription, RNA readout; actives raise or lower the signal
Chain of Paired box protein Pax-6 (Homo sapiens) (P26367 whole entry, looked up): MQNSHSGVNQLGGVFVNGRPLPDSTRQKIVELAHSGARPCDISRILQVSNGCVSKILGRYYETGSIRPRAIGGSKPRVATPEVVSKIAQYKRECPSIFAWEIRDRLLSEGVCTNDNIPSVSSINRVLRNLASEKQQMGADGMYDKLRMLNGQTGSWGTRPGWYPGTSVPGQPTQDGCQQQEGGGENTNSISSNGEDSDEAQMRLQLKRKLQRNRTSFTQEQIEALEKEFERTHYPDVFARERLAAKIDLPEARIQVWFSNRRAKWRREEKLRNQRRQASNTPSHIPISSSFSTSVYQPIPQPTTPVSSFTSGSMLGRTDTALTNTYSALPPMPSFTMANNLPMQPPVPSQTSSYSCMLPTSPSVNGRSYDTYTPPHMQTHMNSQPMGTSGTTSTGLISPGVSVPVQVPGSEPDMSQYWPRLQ
Summary of the method: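 Read-out is reporter transcript level, measured by RT-PCR with fluorescent primer extension and capillary electrophoresis after 24 h dosing of transfected HepG2 cells. Activity in either direction fitted relative to DMSO control.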

[17] = ATG_Sox_CIS: Attagene CIS-FACTORIAL HepG2 Assay for human SRY-box transcription factor (SOX) (AID 2282960); conditions: HepG2 Attagene cis-factorial SOX reporter, mRNA; actives raise or lower the signal
Summary of the method: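 Fluorescence-labelled cDNA fragments from reporter transcripts, sized by CE, give the signal. Cells: HepG2, transiently transfected with cis-regulated reporter units. Exposure 24 h; DMSO negative control; bidirectional curve fitting.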

[18] = molecular target: Transcription factor Sp1 (Homo sapiens) (UniProt P08047); experiment: ATG_Sp1_CIS: Attagene CIS-FACTORIAL HepG2 Assay for human Specificity Protein 1 (Sp1) (AID 2282961); conditions: HepG2 Sp1 cis-reporter transcription, actives raise or lower the signal
Chain of Transcription factor Sp1 (Homo sapiens) (P08047 whole entry, looked up): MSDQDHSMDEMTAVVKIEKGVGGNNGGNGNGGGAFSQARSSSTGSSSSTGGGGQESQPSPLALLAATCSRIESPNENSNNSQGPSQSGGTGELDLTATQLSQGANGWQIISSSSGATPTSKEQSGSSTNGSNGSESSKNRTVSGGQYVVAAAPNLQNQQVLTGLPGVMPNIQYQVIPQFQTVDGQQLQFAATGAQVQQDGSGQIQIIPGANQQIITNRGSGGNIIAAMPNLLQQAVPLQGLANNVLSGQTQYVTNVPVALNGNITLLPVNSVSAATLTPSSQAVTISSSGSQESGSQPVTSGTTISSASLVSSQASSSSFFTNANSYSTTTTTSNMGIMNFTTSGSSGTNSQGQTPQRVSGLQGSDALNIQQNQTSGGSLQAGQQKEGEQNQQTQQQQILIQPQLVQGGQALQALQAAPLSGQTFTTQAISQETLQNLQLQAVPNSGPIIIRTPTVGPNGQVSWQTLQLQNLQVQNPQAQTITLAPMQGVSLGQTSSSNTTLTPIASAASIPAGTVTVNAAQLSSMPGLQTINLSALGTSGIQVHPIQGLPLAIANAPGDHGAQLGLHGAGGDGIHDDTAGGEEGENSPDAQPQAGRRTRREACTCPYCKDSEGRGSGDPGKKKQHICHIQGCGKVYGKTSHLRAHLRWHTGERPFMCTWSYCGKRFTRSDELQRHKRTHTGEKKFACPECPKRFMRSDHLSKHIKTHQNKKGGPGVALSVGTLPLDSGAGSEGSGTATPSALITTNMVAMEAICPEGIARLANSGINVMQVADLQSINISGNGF
Summary of the method: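 Chemicals are dosed onto HepG2 cells transfected with multiple cis-promoter reporter constructs, and after 24 h reporter RNA is reverse-transcribed, PCR-amplified and resolved by capillary electrophoresis for fluorescence quantitation; activity is scored up or down against DMSO.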

[19] = molecular target: Signal transducer and activator of transcription 3 (Homo sapiens) (UniProt P40763); experiment: ATG_STAT3_CIS: Attagene CIS-FACTORIAL HepG2 Assay for human Signal Transducer and Activator of Transcription 3 (STAT3) (AID 2282963); conditions: HepG2, Attagene cis-factorial STAT3 reporter transcription; actives raise or lower the signal
Chain of Signal transducer and activator of transcription 3 (Homo sapiens) (P40763 whole entry, looked up): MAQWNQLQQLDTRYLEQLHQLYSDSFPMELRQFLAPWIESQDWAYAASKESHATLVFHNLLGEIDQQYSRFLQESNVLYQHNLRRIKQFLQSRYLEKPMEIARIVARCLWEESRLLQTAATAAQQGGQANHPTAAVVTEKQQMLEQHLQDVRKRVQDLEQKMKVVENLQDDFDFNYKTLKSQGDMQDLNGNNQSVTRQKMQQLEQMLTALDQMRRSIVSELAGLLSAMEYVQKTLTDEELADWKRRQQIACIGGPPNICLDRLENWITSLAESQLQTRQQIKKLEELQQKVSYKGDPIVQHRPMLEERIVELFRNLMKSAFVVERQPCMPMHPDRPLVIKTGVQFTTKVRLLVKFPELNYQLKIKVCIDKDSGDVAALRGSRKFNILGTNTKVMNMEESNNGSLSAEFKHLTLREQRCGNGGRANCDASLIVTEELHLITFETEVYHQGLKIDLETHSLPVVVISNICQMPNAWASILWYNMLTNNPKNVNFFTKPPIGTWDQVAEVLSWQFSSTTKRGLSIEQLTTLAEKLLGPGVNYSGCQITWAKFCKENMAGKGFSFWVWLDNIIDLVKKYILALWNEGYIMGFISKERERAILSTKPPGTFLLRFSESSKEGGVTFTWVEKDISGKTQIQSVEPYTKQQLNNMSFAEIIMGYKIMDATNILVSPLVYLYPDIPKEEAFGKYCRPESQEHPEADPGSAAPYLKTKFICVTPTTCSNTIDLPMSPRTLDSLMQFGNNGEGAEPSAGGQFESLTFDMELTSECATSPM
Summary of the method: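 HepG2, MRTU-transfected, 24 h dosing. RNA → RT → PCR → FAM label → HpaI → CE. Bidirectional fit vs DMSO.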

[20] = molecular target: Androgen receptor (Homo sapiens) (UniProt P10275); experiment: ATG_AR_TRANS: Attagene TRANS-FACTORIAL HepG2 Assay for human Androgen Receptor (AR) (AID 2282973; active = hit-call score of the fitted dose curve at least 0.9, where 1 is the maximum); conditions: HepG2 Attagene TRANS-FACTORIAL AR reporter transcription
Chain of Androgen receptor (Homo sapiens) (P10275 whole entry, looked up, the tested form may be a part): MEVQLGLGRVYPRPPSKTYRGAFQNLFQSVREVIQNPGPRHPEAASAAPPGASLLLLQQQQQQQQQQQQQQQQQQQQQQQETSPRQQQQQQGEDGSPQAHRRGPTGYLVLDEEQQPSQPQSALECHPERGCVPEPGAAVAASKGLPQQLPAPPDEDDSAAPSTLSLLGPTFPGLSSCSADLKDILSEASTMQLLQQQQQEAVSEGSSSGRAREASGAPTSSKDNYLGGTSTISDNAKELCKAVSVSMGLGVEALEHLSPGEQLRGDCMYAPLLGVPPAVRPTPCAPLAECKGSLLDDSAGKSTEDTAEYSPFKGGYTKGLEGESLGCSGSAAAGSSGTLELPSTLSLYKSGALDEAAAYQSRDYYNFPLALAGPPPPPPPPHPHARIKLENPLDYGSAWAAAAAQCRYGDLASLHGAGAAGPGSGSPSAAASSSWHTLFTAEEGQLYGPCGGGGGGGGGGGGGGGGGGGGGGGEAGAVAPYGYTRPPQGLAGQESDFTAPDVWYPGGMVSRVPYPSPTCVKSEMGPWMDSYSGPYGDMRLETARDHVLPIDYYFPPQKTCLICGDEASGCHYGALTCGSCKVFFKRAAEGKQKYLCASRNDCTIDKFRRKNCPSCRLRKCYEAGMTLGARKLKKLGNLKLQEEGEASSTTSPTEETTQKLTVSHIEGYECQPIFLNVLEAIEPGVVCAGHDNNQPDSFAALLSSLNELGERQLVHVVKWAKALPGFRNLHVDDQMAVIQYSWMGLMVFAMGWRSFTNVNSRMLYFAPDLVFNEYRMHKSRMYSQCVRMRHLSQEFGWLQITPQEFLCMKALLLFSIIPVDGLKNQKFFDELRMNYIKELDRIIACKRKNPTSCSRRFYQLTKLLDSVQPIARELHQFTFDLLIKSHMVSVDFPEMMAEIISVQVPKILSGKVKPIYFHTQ
Summary of the method: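 Transfected HepG2, 24 h treatment, chimeric NR-Gal4 driving GAL4-UAS reporters. mRNA induction by RT-PCR/capillary electrophoresis fluorescence; DMSO as negative control and baseline.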

Measured: AC50

CCOC(=O)COc1ccc(Cl)cc1Cl
not listed: [20]
inactive: all other assays above

CCOC(=O)N(C)N=O
not listed: [20]
inactive: all other assays above

S=c1[nH]c2ccccc2[nH]1
not listed: [20]
inactive: all other assays above

O=C(NC(=O)c1c(F)cccc1F)Nc1ccc(Oc2ccc(C(F)(F)F)cc2Cl)cc1F
active: [2] 4.11 µM | [12] 26.3 µM
not listed: [20]
inactive: all other assays above

COc1cc2c(c(OC)c1OC)-c1ccc(OC)c(=O)cc1[C@@H](NC(C)=O)CC2
inactive: [20]

CC(=O)C=Cc1ccccc1
inactive: [3] | [6] | [8] | [11] | [13] | [15] | [18] | [19]
active: [1] 100 µM | [2] 128 µM | [4] 133 µM | [5] 74.5 µM | [7] 146 µM | [9] 100 µM | [10] 100 µM | [12] 81.1 µM | [14] 179 µM | [16] 130 µM | [17] 164 µM

O=C(O)CCl
not listed: [20]
inactive: all other assays above

COCC(=O)N(c1c(C)cccc1C)N1CCOC1=O
not listed: [20]
inactive: all other assays above
